High-throughput results deposited in PubChem by several laboratories.
NCOA3 inh = human NCOA3 inhibition | Q9Y6Q9 | HEK293 GAL4-SRC3 luciferase reporter, luminescence | inhibition, % at 3.6 µM | 360,000 tested, 0.17% active;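 active means inhibition above a per-campaign cutoff, the mean of all compounds plus 3 SD, cut at about 60% in these data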;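 further: 0% = DMSO-treated cells and 100% = gossypol-treated cells at 36 µM; higher means less SRC3-driven luciferase light from the GAL4 reporter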
SRC1 inh = inhibits human SRC1 coactivator; Q15788; HEK293 GAL4-SRC1 luciferase reporter, luminescence; inhibition, % at 3.6 µM; 360,000 tested, 0.12% active;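 active means inhibition above the campaign mean plus 3 SD, with each screening campaign given its own cutoff, cut at about 60% in these data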;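 further: 0% = DMSO treated cells and 100% = gossypol at 36 µM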
Gli-Sufu block = antagonists of Gli-Sufu signaling | Sufu-KO-LIGHT fibroblasts, Gli luciferase reporter luminescence | inhibition, % at 5 µM | 340,000 tested, 0.74% active | AID 588413;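 active means inhibition above about 55%, limit read from the data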;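 further: 0% = DMSO-treated cells and 100% = wells with medium but no cells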
NR2F2 inh = blocks human COUP-TFII nuclear receptor | inhibition, % at 8.6 µM | HEK293T NGFI-A luciferase reporter, luminescence | P24468 | 370,000 tested, 0.7% active;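 active means inhibition above a per-plate cutoff, mean inhibition of test wells between control levels plus 3 SD, cut at about 38% in these data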;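 further: cells cotransfected with COUP-TFII expression vector driving the NGFI-A reporter; 0% = median of COUP-TF2 test wells and 100% = reporter-only cells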
Target sequence (P24468 whole entry, looked up): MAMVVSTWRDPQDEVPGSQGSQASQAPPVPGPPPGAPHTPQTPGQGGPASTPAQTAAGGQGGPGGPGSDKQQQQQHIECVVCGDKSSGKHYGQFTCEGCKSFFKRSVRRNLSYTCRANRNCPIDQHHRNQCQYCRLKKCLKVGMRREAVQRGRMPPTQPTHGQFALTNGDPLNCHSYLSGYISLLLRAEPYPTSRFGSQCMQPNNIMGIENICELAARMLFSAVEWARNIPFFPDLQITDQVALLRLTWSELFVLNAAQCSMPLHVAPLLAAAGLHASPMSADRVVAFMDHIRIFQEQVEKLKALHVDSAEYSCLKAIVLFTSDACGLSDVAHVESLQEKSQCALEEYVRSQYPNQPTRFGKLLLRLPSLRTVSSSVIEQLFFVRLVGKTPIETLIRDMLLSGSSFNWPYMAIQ
NR5A2 inv ag = suppresses constitutive activity of human LRH-1; inhibition, % at 3.6 µM; 360,000 tested, 0.13% active; HEK293T StAR-luciferase reporter, LRH-1 transfected, 24 h;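 active means inhibition above the mean inhibition of all tested compounds plus 3 SD, cut at about 73% in these data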;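 further: 0% = DMSO wells and 100% = reporter-only cells lacking LRH-1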
NCOA2 inhibitor = human SRC2 (NCOA2) inhibition. Q15596. HEK293 GAL4-SRC2 luciferase reporter, luminescence. inhibition, % at 9 µM. 370,000 tested, 0.17% active;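 active means inhibition above the mean inhibition of all tested compounds plus 3 SD, set per campaign, cut at about 52% in these data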;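 further: 0% = DMSO treated cells and 100% = cells given Gossypol at 36 µM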
Gli antag conf = confirmation of Gli-SUFU pathway antagonists; shares compounds with Gli-Sufu block; Sufu-KO-LIGHT cells, Gli luciferase reporter, luminescence; inhibition, % at 5 µM; 2,500 tested, 40% active; AID 602428;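 active means mean inhibition at 5 µM reaching about 45%, limit read from the data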;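 further: plate controls were DMSO-treated cells for no effect and wells lacking cells for full effect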
SufuKO cytotox = cytotoxicity counter-screen for Gli-SUFU antagonists; 2,500 tested, 32% active; AID 651994; shares compounds with Gli-Sufu block; cytotoxicity, % at 5 µM; Sufu-KO-LIGHT cells cytotoxicity, ATP luminescence;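 active means mean cytotoxicity at 5 µM above about 25%, limit read from the data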;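 further: cells exposed to compound overnight for roughly 16 to 18 hours; plate controls were DMSO wells with cells for no effect and medium without cells for full effect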
Wnt3a counter = counter-screen for Gli-SUFU antagonists: Wnt3a reporter inhibition; inhibition, % at 6.25 µM; Wnt-LIGHT cells, Wnt3a-driven luciferase reporter, luminescence; shares compounds with Gli-Sufu block; 2,500 tested, 20% active;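 active means mean inhibition above about 25%, limit read from the data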
Active calls of the source: *; nt = no result shown. An excerpt weighted towards active compounds, which were near 1.3% of everything screened.

SMILES	NCOA3 inh	SRC1 inh	Gli-Sufu block	NR2F2 inh	NR5A2 inv ag	NCOA2 inhibitor	Gli antag conf	SufuKO cytotox	Wnt3a counter
COc1ccc(-c2nnc(SCC(=O)Nc3ccc(S(=O)(=O)Nc4nccs4)cc3)n2-c2ccc(OC)cc2)cc1	nt	nt	nt	-7.9	nt	2.5	nt	nt	nt
CCc1cc(=O)oc2cc(C)cc(OCC(=O)N[C@@H](CSCc3ccccc3)C(=O)O)c12	9.4	-4.5	56.5*	-5.4	-15.0	-16.8	22.7	-2.7	3.2
Clc1ccc([C@H]2OC[C@@]3(CNCc4ccccn4)CS[C@H](c4ccc(Cl)cc4)N23)cc1	nt	nt	nt	-4.5	nt	-4.8	nt	nt	nt
CC1(C)CC(N2CCN(c3ccccc3)CC2)=CC(=[N+]2CCCC2)C1	56.8	29.1	83.2*	32.7	62.0	16.7	85.5*	35.3*	38.2*
O=C(CSc1nnc(COc2ccccc2)n1Cc1ccco1)Nc1ccc2c(c1)OCO2	nt	nt	nt	2.2	nt	1.9	nt	nt	nt
C=CCN1C(=O)[C@@H](CC(=O)N2CCN(C(=O)OCC)CC2)[C@]2(C(=O)OC)CCCCC=C12	nt	nt	nt	-1.6	nt	23.3	nt	nt	nt
COc1ccc(CNC(=O)CCNS(=O)(=O)c2ccc3[nH]c(=O)oc3c2)cc1	nt	nt	nt	-2.1	nt	-9.6	nt	nt	nt
CC1Cn2c(CCc3ccccc3)nnc2S1 (stereo unspecified)	-3.7	-13.7	53.6	11.4	8.1	9.0	19.4	1.5	-7.2
S=C(NCC1CCCO1)N1CCN(c2cccc(Cl)c2)CC1 (stereo unspecified)	22.3	10.3	6.0	23.2	-8.5	2.3	nt	nt	nt
COC(=O)C12C=C3CC(C4CC4)=C3C(=O)N1Cc1[nH]c3ccccc3c1C2 (stereo unspecified)	nt	nt	nt	-2.5	nt	12.6	nt	nt	nt
CCOC(=O)c1c(CC(C)C)csc1NC(=O)COC(=O)c1cc(OC)c(OC)cc1[N+](=O)[O-]	16.3	3.4	56.0*	11.4	13.9	6.2	31.7	16.8	-33.5
COc1ccc(OC)c(S(=O)(=O)N2CCCCC2C(=O)N2CCN(Cc3ccc(F)cc3)CC2)c1 (stereo unspecified)	nt	nt	nt	14.7	nt	20.5	nt	nt	nt
O=C(Cc1ccccc1)N1CCC(Oc2cccnc2)CC1	nt	nt	nt	-17.2	nt	8.3	nt	nt	nt
CCCC[C@H]1C2CC(OC(=O)Nc3cccc(C#N)c3)C(C2)[C@H]2CCCCN21 (stereo partly specified)	nt	nt	nt	8.8	nt	-9.7	nt	nt	nt
CC(=O)Nc1ccc(N2C(=O)CSC2c2c(F)cccc2Cl)cc1 (stereo unspecified)	9.7	7.4	52.2	-5.3	-3.4	-26.1	9.2	12.9	-14.5
COc1ccc(COC(=O)N/N=C(\C)CC(=O)NCc2ccc(Cl)cc2)cc1	23.6	-16.4	-4.0	-3.2	-10.7	-27.4	nt	nt	nt
CCOC(=O)c1csc(-n2nc(C)cc2C(F)(F)F)n1	20.7	-9.7	24.4	0.1	4.5	4.2	nt	nt	nt
CN(C(=O)COC(=O)/C=C/c1ccc2ccccc2n1)C1CCS(=O)(=O)C1 (stereo unspecified)	11.1	-22.6	6.1	0.0	-5.6	19.6	nt	nt	nt
C=CCN1[C@H](CO)[C@H](c2ccc(C#CC3(O)CCCC3)cc2)[C@@H]1C#N	nt	nt	nt	9.7	nt	16.3	nt	nt	nt
N=c1nc2n(cc1F)C1OC(CO)C(O)C1O2 (stereo unspecified)	16.7	13.1	55.5*	-19.9	13.2	-3.5	46.9*	26.4*	36.0*
Cc1cc(N/N=C/c2ccc(O)cc2O)nc(-n2nc(C)cc2C)n1	5.8	-8.4	87.9*	5.1	-11.2	5.0	59.6*	27.0*	-35.0
Cc1[nH]c2ccccc2c1/C=C/c1nc2ccccc2c(=O)n1-c1cccc([N+](=O)[O-])c1	21.0	4.0	50.4	12.1	1.6	3.3	19.5	8.4	-8.3
CCOc1ccccc1C(=O)N1CCC(Oc2cccnc2)CC1	nt	nt	nt	7.9	nt	5.6	nt	nt	nt
Cc1ccc2c(c1)C1CS(=O)(=O)N(C3CCCC3)CN1C2 (stereo unspecified)	nt	nt	nt	-24.0	nt	-2.1	nt	nt	nt
O=C(NCc1ccccc1)C1(C(=O)C2CC2)CC(c2ccccc2C(F)(F)F)=NO1 (stereo unspecified)	nt	nt	nt	-11.9	nt	-21.9	nt	nt	nt
SMILES	NCOA3 inh	SRC1 inh	Gli-Sufu block	NR2F2 inh	NR5A2 inv ag	NCOA2 inhibitor	Gli antag conf	SufuKO cytotox	Wnt3a counter
Cc1ccc(OCC(=O)N2CCN(c3nnc(-c4ccc(C)cc4)c4ccccc34)CC2)cc1	11.8	8.7	15.7	8.8	21.3	6.1	nt	nt	nt
Cc1cc(C(=O)CSc2nnnn2-c2ccc(O)cc2)c(C)n1Cc1ccc2c(c1)OCO2	-6.2	-11.1	-1.1	-2.1	21.8	-0.2	nt	nt	nt
O=C1C[C@H](C(=O)Nc2ccc(Cl)cc2)[C@@H](c2ccccc2)O1	nt	nt	nt	-8.2	nt	-33.5	nt	nt	nt
C=CCN1C(=O)/C(=C\c2ccc(Cl)cc2)N=C1SCC(=O)NCCC	-5.2	3.7	55.9*	13.6	6.8	0.1	16.9	20.3	10.1
O=C(Nc1cccc(S(=O)(=O)N2CCCCC2)c1)c1ccc(OCC2CCCO2)cc1 (stereo unspecified)	19.7	1.2	-8.3	19.8	-5.4	-20.8	nt	nt	nt
Cn1c(Cc2cccs2)nnc1SCC(=O)Nc1ccc(OCc2ccccc2)cc1	nt	nt	nt	-9.5	nt	-8.9	nt	nt	nt
Brc1ccc(-c2c[n+]3c(n2-c2ccccc2)SCC3)cc1	11.5	8.9	63.2*	17.9	2.5	8.5	60.0*	25.2*	-4.0
O=C(N[C@@H](Cc1cccnc1)C(=O)N1CCC[C@H]1C(=O)NCCc1ccccc1Cl)C1CCCC1	nt	nt	nt	-2.8	nt	-28.4	nt	nt	nt
CN1CCC(=C2c3ccccc3CC(=O)c3sccc32)CC1	1.9	6.3	10.3	10.3	-15.0	8.4	24.1	4.7	7.3
NNC(=O)c1csc(-c2cccc(C(F)(F)F)c2)n1	17.5	-2.8	95.3*	-4.4	19.0	7.6	22.7	2.2	-6.3
CCOc1ccc(-c2nc(CSCC(=O)NC3CC3)c(C)o2)cc1	2.1	-75.4	89.8*	nt	8.7	nt	93.3*	12.6	-1.9
O=C(Nc1cccc(C(F)(F)F)c1)C1CCN(S(=O)(=O)c2ccc(N3CCCC3=O)cc2)CC1	7.3	10.2	53.2	27.3	-8.6	-2.7	57.6*	23.9	-8.7
COc1cc2c(c(OC)c1OC)-c1ccc(SC)c(=O)cc1C(NC(=O)C(F)(F)F)CC2 (stereo unspecified)	10.4	-14.6	50.9	-60.8	31.6	15.4	60.0*	60.5*	41.4*
